The test deals with U-2932. Briefly: growth inhibition by drug alone (1 - RLU/untreated control) (fraction); higher = stronger inhibition. The settings on record: 177Lu-lilotomab satetraxetan 0 ug/ml. On the procedure: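 U-2932 ABC-DLBCL cells were pretreated or not for 18 h with 1 ug/ml 177Lu-lilotomab satetraxetan (600 MBq/mg), washed and seeded (3000 cells/well) on 384-well plates pre-printed with the Selleck Cambridge Cancer Compound library. Viability was read by RealTime-Glo luminescence on days 3-6 after seeding. Effect = 1 - RLU/mean RLU of the 48 untreated no-drug control wells per plate; Bliss score = (M-E)/(1-Fa), with E the expected Bliss-additive effect.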

The values that follow come from the supplement of paper PMC6897291.

On to `CN(C)CCN(C)CCc1ccc(Cl)c(Cl)c1`, for which the “growth inhibition by drug alone” value (10 nM, time (day): 3) is -0.0253; the “growth inhibition by drug alone” value (10 nM, time (day): 4) is -0.0155; the “growth inhibition by drug alone” value (10 nM, time (day): 5) amounted to 0.000169; the “growth inhibition by drug alone” value (10 nM, time (day): 6) was 0.0547; the “growth inhibition by drug alone” value (1000 nM, time (day): 3) was -0.0569; the “growth inhibition by drug alone” value (1000 nM, time (day): 4) was -0.0395. Moreover, the “growth inhibition by drug alone” value by setting is: (1000 nM, time (day): 5) -0.0761; (1000 nM, time (day): 6) -0.214.

As to `O=C(Oc1ccc([N+](=O)[O-])cc1)N1CCC(C(O)(c2ccc3c(c2)OCO3)c2ccc3c(c2)OCO3)CC1`, the “growth inhibition by drug alone” value by setting is: (10 nM, time (day): 3) 0.0143; (10 nM, time (day): 4) 0.0129; (10 nM, time (day): 5) -0.0257; (10 nM, time (day): 6) -0.105; (1000 nM, time (day): 3) -0.0233; (1000 nM, time (day): 4) 0.0131. Besides, the “growth inhibition by drug alone” value (1000 nM, time (day): 5) is -0.0194 and the “growth inhibition by drug alone” value (1000 nM, time (day): 6) is -0.0568.

As to `CC1=C2C[C@H]3[C@@H](CC=C4C[C@@H](O)CC[C@@]43C)[C@@H]2CC[C@]12O[C@@H]1C[C@H](C)CN[C@H]1[C@H]2C` [Cyclopamine], the “growth inhibition by drug alone” value (10 nM, time (day): 3) is 0.097; the “growth inhibition by drug alone” value (10 nM, time (day): 4) turned out to be 0.0521; the “growth inhibition by drug alone” value (10 nM, time (day): 5) was -0.0277; the “growth inhibition by drug alone” value (10 nM, time (day): 6) was -0.0904; the “growth inhibition by drug alone” value (1000 nM, time (day): 3) was determined as 0.00899; the “growth inhibition by drug alone” value (1000 nM, time (day): 4) was 0.035. Further, the “growth inhibition by drug alone” value reads like this: (1000 nM, time (day): 5) -0.037; (1000 nM, time (day): 6) -0.267.

For `Cn1cc(C2=C(c3cn(C4CCN(Cc5ccccn5)CC4)c4ccccc34)C(=O)NC2=O)c2ccccc21`, the “growth inhibition by drug alone” value by setting is: (10 nM, time (day): 3) -0.0338; (10 nM, time (day): 4) -0.0583; (10 nM, time (day): 5) -0.0539; (10 nM, time (day): 6) 0.0229; (1000 nM, time (day): 3) -0.144; (1000 nM, time (day): 4) -0.131. The “growth inhibition by drug alone” value runs as follows: (1000 nM, time (day): 5) -0.13; (1000 nM, time (day): 6) -0.0775.

With `CC(=O)Nc1ccc(OC[C@](C)(O)C(=O)Nc2ccc([N+](=O)[O-])c(C(F)(F)F)c2)cc1` [Andarine (GTX-007)], the “growth inhibition by drug alone” value is 0.0764 (10 nM, time (day): 3); 0.0433 (10 nM, time (day): 4); -0.0579 (10 nM, time (day): 5); -0.0688 (10 nM, time (day): 6); 0.0614 (1000 nM, time (day): 3); 0.0399 (1000 nM, time (day): 4). For the same molecule, the “growth inhibition by drug alone” value is -0.0394 (1000 nM, time (day): 5) and 0.0038 (1000 nM, time (day): 6).
